{"source": "ChEMBL document CHEMBL3988442", "about": "“University of Dundee, Small-Polar-MMV Screening Library” (2021)", "note": "Among all 53,000 compounds or so, about 900 (1.7%) showed an effect of 50% or more. For the sample, strong results were picked, then their nearest neighbours and some compounds at random.", "data": [{"tested_on": "Mycobacterium tuberculosis", "assay": "Cornell - Phenotypic assay to identify agents that inhibit growth of Mycobacterium tuberculosis", "assay_type": "functional", "parameters": "scale not given: direction of the effect not stated beside the values", "settings": "10 mM as filed; unlikely as a test dose", "units": {"Percent Effect": "%"}, "values": [{"smiles": "COc1ccc(OCc2cc(C(=O)N3C[C@@H](C)O[C@@H](C)C3)n[nH]2)c(Cl)c1", "Percent Effect": 4.963}, {"smiles": "Cc1cc(CNC(=O)N2CCOC(c3ccccc3Cl)C2)no1", "note": "(centres undefined)", "Percent Effect": -0.6476}, {"smiles": "O=C1CC(c2ccsc2)c2sc(C(=O)O)c(-c3ccc(F)cc3)c2N1", "note": "(centres undefined)", "Percent Effect": 105.2}, {"smiles": "Cc1cc(NC(=O)Cn2ccc(=O)c3ccccc32)[nH]n1", "Percent Effect": -8.025}, {"smiles": "COc1ccc(C2CC(=O)Nc3nc(N4CCOCC4)sc32)cc1", "note": "(centres undefined)", "Percent Effect": 22.64}, {"smiles": "COc1cc(CCC(=O)N2CCC(c3cc4nccnc4[nH]3)CC2)on1", "Percent Effect": 16.88}, {"smiles": "COc1cccc(CN(C)Cc2c(C)noc2C)c1OC", "Percent Effect": -9.272}, {"smiles": "COCCNC(=O)c1ccc2ccc(N3CCN(CC4CC4)CC3)n2c1", "Percent Effect": -16.88}, {"smiles": "O=C(NCc1ccc(OCC2CC2)nc1)C1COc2ccccc2O1", "note": "(centres undefined)", "Percent Effect": 16.73}, {"smiles": "O=C(C1CCC1)N1CCCn2nc(CNc3ncccn3)cc2C1", "Percent Effect": 5.205}, {"smiles": "Cc1cc(N2CCC(Cc3ccccc3)CC2)ncn1", "Percent Effect": 22.55}, {"smiles": "CC(C)c1ccc(S(=O)(=O)N2CSCC2C(=O)NCC(F)(F)F)cc1", "note": "(centres undefined)", "Percent Effect": 11.48}, {"smiles": "CN1CCC(Cc2cc(N(C)C)ncn2)C1", "note": "(centres undefined)", "Percent Effect": 2.45}, {"smiles": "COc1nn(C)c2c1CCCN(C(=O)c1cc[nH]n1)C2", "Percent Effect": 12.29}, {"smiles": "COc1c(Br)cccc1CCNC(=O)c1ccon1", "Percent Effect": 37.39}, {"smiles": "CC(C)c1noc(CCCC(=O)Nc2cccc(F)c2)n1", "Percent Effect": -20.44}, {"smiles": "CC(Cn1cncc1-c1cnn(Cc2ccccc2)c1)N1CCCCC1.Cl", "note": "(centres undefined)", "Percent Effect": 58.13}, {"smiles": "CCN(CC(C)C#N)C(=O)CNc1cc(Cl)ccc1C(N)=O", "note": "(centres undefined)", "Percent Effect": -0.05585}, {"smiles": "CNS(=O)(=O)c1ccc(C(=O)NC2CCOc3ccccc32)o1", "note": "(centres undefined)", "Percent Effect": 7.684}, {"smiles": "c1ccc(CCCN2CCCN(c3ncnc4[nH]ccc34)CC2)cc1", "Percent Effect": 3.591}, {"smiles": "OC(CN1CCC(c2ccn[nH]2)CC1)c1ccccc1F", "note": "(centres undefined)", "Percent Effect": 11.88}, {"smiles": "CN(C)CC(=O)N1CCC2(CCc3cc(-c4cccnc4)ccc32)CC1.O=C(O)C(F)(F)F.O=C(O)C(F)(F)F", "Percent Effect": 11.92}, {"smiles": "COC(=O)C1=NOC(Cc2cc(OC)c3c(c2)OCO3)C1", "note": "(centres undefined)", "Percent Effect": 104.6}, {"smiles": "COc1cccc(N2CCN(Cc3cccc(CCN)c3)CC2=O)c1", "Percent Effect": 56.89}, {"smiles": "CCC(=O)c1ccccc1NN1c2ccccc2C(=O)C1(C)OC", "note": "(centres undefined)", "Percent Effect": 13.72}, {"smiles": "OCCN1CCCC(c2cccc(-c3ccccc3F)n2)C1", "note": "(centres undefined)", "Percent Effect": -3.425}, {"smiles": "O=C(O)CCCN1C[C@@H](c2ccccc2F)[C@@]2(CCCCC(=O)N2)C1", "Percent Effect": 43.05}, {"smiles": "CC(Oc1ccccc1C(F)(F)F)C(=O)NS(=O)(=O)C(C)C", "note": "(centres undefined)", "Percent Effect": 54.22}, {"smiles": "CCn1nnnc1-c1cccc(NCc2nc(C)ccc2O)c1", "Percent Effect": 4.577}, {"smiles": "CN1C[C@@H](N)C[C@H]1C(=O)N1CCC(Cc2ccc(F)cc2)CC1", "Percent Effect": -16.49}, {"smiles": "Cc1cc(=O)n(CC(=O)Nc2ccc(Cl)cc2)nc1C", "Percent Effect": 13.93}, {"smiles": "CC(=O)NCCCC(=O)N1CCC(Sc2cccc(C)c2)CC1", "Percent Effect": 15.76}, {"smiles": "COc1ccc(-c2noc(CN3CC(n4cc(C)cn4)C3)n2)cc1", "Percent Effect": 22.62}, {"smiles": "Cc1nc(Nc2nncs2)cc(C2CCCN2C)n1", "note": "(centres undefined)", "Percent Effect": -51.01}, {"smiles": "COc1ccc(C)cc1CN1CCC(c2cc3ncccc3cn2)CC1.Cl", "Percent Effect": 102.1}, {"smiles": "CCC(C(=O)NCCc1nc(C)cc(C(F)(F)F)n1)n1cccn1", "note": "(centres undefined)", "Percent Effect": -40.59}, {"smiles": "Cc1noc(C)c1CCC(=O)Nc1ccn(C)n1", "Percent Effect": -3.564}, {"smiles": "O=C(CCSc1ccc2c(c1)OCCO2)NCC1CCS(=O)(=O)C1", "note": "(centres undefined)", "Percent Effect": -7.695}, {"smiles": "CCOC1Sc2nnc(C)n2N=C1c1ccc(F)cc1", "note": "(centres undefined)", "Percent Effect": 27.03}, {"smiles": "Cc1nn(C)c(N(C)C)c1CNCC(O)COc1ccccc1.Cl", "note": "(centres undefined)", "Percent Effect": 25.02}, {"smiles": "COCC1CCCN(C(=O)c2ccc(NC(=O)CC(C)C)c(C)c2)C1", "note": "(centres undefined)", "Percent Effect": -1.652}, {"smiles": "O=C(c1n[nH]c2ccccc12)N1CCCC1c1noc(C2CC2)n1", "note": "(centres undefined)", "Percent Effect": 50.46}, {"smiles": "CCC/N=c1/c(NC(=O)NCCCOC)c(O)oc2ccccc12", "Percent Effect": -33.59}, {"smiles": "CCc1cc(-c2ccnc3c2ccn3C)nc(N2CCOCC2)n1", "Percent Effect": 3.05}, {"smiles": "CS(=O)(=O)NC[C@H]1OC[C@H]2CN(CCc3ccccc3)CC[C@H]21.O=C(O)C(F)(F)F", "Percent Effect": 1.676}, {"smiles": "CC(C)c1cc(N2CCN(c3ccc(O)cc3)CC2)n2nccc2n1", "Percent Effect": 106.1}, {"smiles": "CS(=O)(=O)N1CCC2(CC1)CN(CC1CCOC1)c1ccccc12.O=C(O)C(F)(F)F", "note": "(centres undefined)", "Percent Effect": 24.53}, {"smiles": "CCc1nc(C2CCCN2C(=O)c2cc(Cl)c[nH]2)no1", "note": "(centres undefined)", "Percent Effect": 23.06}, {"smiles": "COc1ccccc1OC1CN(C(=O)c2ccc(C(C)=O)s2)C1", "Percent Effect": -4.28}, {"smiles": "CCc1nnc(Nc2cc(C)nc(C3CCN(c4ccncn4)C3)n2)s1", "note": "(centres undefined)", "Percent Effect": -19.2}, {"smiles": "Br.Cc1ccc(N(CC(=O)c2ccc(Br)cc2)C2=NCCCCC2)cc1", "Percent Effect": 102.8}, {"smiles": "CN(CCOc1cccc(F)c1)CC(=O)Nc1ccncc1", "Percent Effect": 22.43}, {"smiles": "O=C(O)c1cc(/C=C/c2cccc3ccccc23)ncn1", "Percent Effect": 65.34}, {"smiles": "Cc1nccn1Cc1nnc(C2CCCN(c3ncccn3)C2)n1C", "note": "(centres undefined)", "Percent Effect": -33.54}, {"smiles": "COCC(=O)Nc1ccc(Oc2ccsc2C(=O)O)cc1", "Percent Effect": 86.45}, {"smiles": "O=C1CC(c2ccccc2Br)c2sc(N3CCOCC3)nc2N1", "note": "(centres undefined)", "Percent Effect": 44.02}, {"smiles": "O=C1CC(c2ccccc2)C2(CCN(Cc3ccccn3)CC2)N1", "note": "(centres undefined)", "Percent Effect": 1.787}, {"smiles": "CCSc1ncccc1C(=O)NCc1ccc(N(C)C)cc1", "Percent Effect": 4.638}, {"smiles": "COc1cc(Oc2ccc(C(F)(F)F)cn2)ccc1CN1CCCC1", "Percent Effect": 21.65}, {"smiles": "COc1ccc(NC(=O)N2CCC(c3noc(C)n3)CC2)cc1C", "Percent Effect": 55.08}, {"smiles": "C/N=C1\\c2cc3cc(OC)ccc3n2CCN1Cc1ccccc1.O=C(O)C(F)(F)F", "Percent Effect": 22.23}, {"smiles": "Cc1nc(CCNC2CCN(Cc3ccccc3)C2)sc1C", "note": "(centres undefined)", "Percent Effect": 2.096}, {"smiles": "CCn1nc(C)c(C(=O)NCc2csc(C3CC3)n2)c1C", "Percent Effect": 69.61}, {"smiles": "Cc1noc(C)c1CNC(=O)N1CCCC(C)CC1", "note": "(centres undefined)", "Percent Effect": 12.27}, {"smiles": "O=C(c1cc(C2CC2)on1)N1CCC(Oc2ncccc2Cl)CC1", "Percent Effect": 82.03}, {"smiles": "Cc1cc(C2CCCCN2C(=O)c2cccn2C)nc2nccn12", "note": "(centres undefined)", "Percent Effect": 14.54}, {"smiles": "COCCCN(C)c1nc(-c2ccncc2)nc(C)c1C", "Percent Effect": 79.79}, {"smiles": "Cc1ccc(C(=O)N2CC[C@@]3(C[C@@H](NS(C)(=O)=O)CCO3)C2)s1", "Percent Effect": 6.984}, {"smiles": "COCCCNC(=O)C(C)n1nc(-c2ccco2)cc(N)c1=O", "note": "(centres undefined)", "Percent Effect": 37.24}, {"smiles": "COCCNC(=O)Cn1c(-c2ccco2)cc2cccnc21", "Percent Effect": 49.86}, {"smiles": "CC(SCC(=O)N(C)CC(=O)NC1CC1)c1cc(F)ccc1F", "note": "(centres undefined)", "Percent Effect": -24.27}, {"smiles": "O=C(O)C(F)(F)F.O=C1[C@H]2CN(CC3CC3)C[C@H]2CN1Cc1cccc(F)c1", "Percent Effect": 9.244}, {"smiles": "CCS(=O)(=O)N1CCCn2cnc(COc3cccnc3)c2C1.O=C(O)C(F)(F)F", "Percent Effect": 13.68}, {"smiles": "O=C(O)C1CCCN1c1nc(-c2ccc(Cl)cc2)cc(C(F)(F)F)n1", "note": "(centres undefined)", "Percent Effect": 38.69}, {"smiles": "CC1(C(=O)NCCCOc2ccccc2F)CC(=O)N2C=CC=CC2=N1", "note": "(centres undefined)", "Percent Effect": 24.68}, {"smiles": "O=C(c1ccc(COc2ccc(Cl)cc2)o1)N1N=CCC1(O)C(F)(F)F", "note": "(centres undefined)", "Percent Effect": 61.62}, {"smiles": "CCNC(=O)[C@@H]1C[C@@H](NC(=O)c2cc(C)on2)CN1Cc1ccccn1", "Percent Effect": -5.653}, {"smiles": "Cc1nc(C)n(CC2CCCN(c3ncnc4ccccc34)C2)n1", "note": "(centres undefined)", "Percent Effect": -29.18}, {"smiles": "COc1ccccc1CCN1CCCC(CN(C)Cc2ccc(C)o2)C1", "note": "(centres undefined)", "Percent Effect": 14.72}, {"smiles": "Cc1cccc(CN2C[C@@H]3OCCN(c4ccnc(N(C)C)n4)[C@@H]3C2)c1.O=C(O)C(F)(F)F", "Percent Effect": 24.83}, {"smiles": "Cc1cc(C)n(C2CN(Cc3ccccn3)C2)n1", "Percent Effect": -9.481}, {"smiles": "CN1CCOC(CN(C(=O)CCc2cnn(C)c2)c2nccs2)C1", "note": "(centres undefined)", "Percent Effect": -11.48}, {"smiles": "COCCN1CCC(CNC(=O)C2(c3ccc(Br)cc3)CCCC2)C1", "note": "(centres undefined)", "Percent Effect": 15.91}, {"smiles": "COc1ccc(OC)c(CN(Cc2ccco2)Cc2[nH]cnc2C)c1.O=C(O)CC(O)(CC(=O)O)C(=O)O", "Percent Effect": 50.25}, {"smiles": "O=C(Cc1cccc(Cl)c1)N[C@@H]1CCNC[C@H]1O", "Percent Effect": 2.906}, {"smiles": "NC(=O)C1=NC2=NS(=O)(=O)c3ccccc3N2N1Cc1ccc(Cl)cc1", "Percent Effect": 106.1}, {"smiles": "CN(c1ccc(CNc2ccc(Cl)cn2)cc1)S(C)(=O)=O", "Percent Effect": 21.91}, {"smiles": "Cc1nn(C)c(N2CCCN(C)CC2)c1CNC(=O)CC1CCCC1", "Percent Effect": 23.58}, {"smiles": "FC(F)c1nnc2ccc(N3CCC4(CCOC4)C3)nn12", "note": "(centres undefined)", "Percent Effect": 23.66}, {"smiles": "Cc1noc(C)c1-c1cccc(C2CN(S(=O)(=O)N(C)C)CCO2)n1", "note": "(centres undefined)", "Percent Effect": 37.24}, {"smiles": "COC(=O)C(c1cc(F)ccc1F)N(C)C(=O)c1ccccn1", "note": "(centres undefined)", "Percent Effect": 0.1474}, {"smiles": "CS(=O)(=O)N1CCC(CNC(=O)c2cnccn2)CC1", "Percent Effect": -29.61}, {"smiles": "Cc1ncc(C(=O)N2CC(C(=O)N3CCOCC3)C2)c(C)n1", "Percent Effect": -7.514}, {"smiles": "COc1cc(N2CCC3(CC2)CN(C)C(=O)CO3)ncn1", "Percent Effect": -14.83}, {"smiles": "Cc1nc(N(C)C)nc(C)c1NS(=O)(=O)c1ccc(OC(F)(F)F)cc1", "Percent Effect": 21.9}, {"smiles": "CN1CCOC(CNCC(=O)NCCc2ccc3c(c2)OCCO3)C1", "note": "(centres undefined)", "Percent Effect": -19.13}, {"smiles": "O=C(NCc1ccco1)[C@H]1COC[C@H]2CN(Cc3ccoc3)C[C@H]21.O=C(O)C(F)(F)F", "Percent Effect": -10.46}, {"smiles": "Cc1cc(NCCO)nc2[nH]nc(N)c12", "Percent Effect": 15.94}, {"smiles": "CCOc1cccc(COC(=O)c2ccc(Cl)cn2)n1", "Percent Effect": 25.49}]}]}
